# Source: PubChem BioAssay (NCATS)
# Results filed as inconclusive are left out. Where a call stands in place of a potency, no number is given. The source made the active and inactive calls. Calls come from the whole dose curve; as a rule, active = well fitted inhibition curve with a large enough effect; inconclusive = small, poorly fitted or top-dose-only effect; inactive = flat fitted curve, though single readings scatter.
# What was measured:
# Assay in all cases: qHTS profiling for inhibitors of Plasmodium falciparum proliferation (AID 504749); note: nearly all actives have a fitted effect of over 60% in size
# Settings in all cases: P. falciparum in erythrocytes, SYBR Green DNA, 72 h; series mostly up to 28.7 µM
# [1] = test system: FAB9
# In short: (§1)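 Readout was DNA-dye fluorescence from lysed cultures, ex 485/em 535 nm. Parasitized red cells had grown 72 h with compound; data scaled between 0.29 uM artemisinin and DMSO wells and corrected using vehicle-only plates.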
# [2] = test system: GB4
# In short: as §1
# [3] = test system: HB3
# In short: as §1
# [4] = test system: ICS
# In short: as §1
# [5] = test system: JCK
# In short: as §1
# [6] = test system: N140
# In short: as §1
# [7] = test system: P93_24
# In short: as §1
# [8] = test system: P94_40
# In short: as §1
# [9] = test system: PAD
# In short: as §1
# [10] = test system: PC15
# In short: as §1
# Potency is the fitted concentration of half-maximal effect.
SMILES,Potency [1],Potency [2],Potency [3],Potency [4],Potency [5],Potency [6],Potency [7],Potency [8],Potency [9],Potency [10]
COc1ccccc1N1CCN(CCCCNC(=O)c2ccc(-c3ccc(C(C)=O)cc3)cc2)CC1,inactive,inactive,inactive,14.1 µM (active),inactive,inactive,inactive,inactive,inactive,inactive
Nc1ccc(S(=O)(=O)Nc2cnc3ccccc3n2)cc1,inactive,inactive,inactive,inactive,inactive,inactive,inactive,inactive,inactive,inactive
O=S(=O)(O)c1ccc(O)cc1,inactive,inactive,inactive,inactive,inactive,inactive,inactive,inactive,inactive,inactive
CCCN(CCC)S(=O)(=O)c1ccc(C(=O)O)cc1,inactive,inactive,inactive,inactive,inactive,inactive,inactive,inactive,inactive,inactive
CC(=O)Nc1ccc(OC(=O)c2ccccc2OC(C)=O)cc1,inactive,inactive,inactive,inactive,inactive,inactive,inactive,inactive,inactive,inactive
COc1ccc2c(c1)c1c3n2CCN(C)C3=NCC1,inactive,inactive,inactive,inactive,inactive,inactive,inactive,inactive,inactive,inactive
C#C[C@]1(OC(C)=O)CC[C@H]2[C@@H]3CCC4=C/C(=N/O)CC[C@@H]4[C@H]3CC[C@@]21CC,inactive,inactive,inactive,inactive,inactive,inactive,inactive,inactive,inactive,inactive
C=C[C@@]1(C)CC(=O)[C@]2(O)[C@@]3(C)[C@@H](O)CCC(C)(C)[C@@H]3[C@H](O)[C@H](OC(C)=O)[C@@]2(C)O1,inactive,inactive,inactive,inactive,inactive,inactive,inactive,inactive,inactive,inactive
FC1(F)C(F)(F)C(F)(F)C2(F)C(F)(F)C(F)(F)C(F)(F)C(F)(F)C2(F)C1(F)F (stereo unspecified),inactive,inactive,inactive,inactive,inactive,inactive,inactive,inactive,inactive,inactive
OC[C@H]1O[C@@H]2O[C@H]3[C@H](O)[C@@H](O)[C@@H](O[C@H]4[C@H](O)[C@@H](O)[C@@H](O[C@H]5[C@H](O)[C@@H](O)[C@@H](O[C@H]6[C@H](O)[C@@H](O)[C@@H](O[C@H]7[C@H](O)[C@@H](O)[C@@H](O[C@H]8[C@H](O)[C@@H](O)[C@@H](O[C@H]1[C@H](O)[C@H]2O)O[C@@H]8CO)O[C@@H]7CO)O[C@@H]6CO)O[C@@H]5CO)O[C@@H]4CO)O[C@@H]3CO,inactive,inactive,inactive,inactive,inactive,inactive,inactive,inactive,inactive,inactive
CCCCNc1ccc(C(=O)OCCOCCOCCOCCOCCOCCOCCOCCOCCOC)cc1,inactive,inactive,inactive,inactive,inactive,inactive,inactive,inactive,inactive,inactive
CC[C@H](c1ccc(O)cc1)[C@@H](CC)c1ccc(O)cc1,inactive,inactive,inactive,inactive,inactive,inactive,inactive,inactive,inactive,inactive
Oc1ccccc1C=NCc1ccccc1,inactive,inactive,inactive,inactive,inactive,inactive,inactive,inactive,inactive,inactive
N=C(N)N1CCc2ccccc2C1,inactive,inactive,inactive,inactive,inactive,inactive,inactive,inactive,inactive,inactive
C[C@@H](O)[C@H]1C(=O)N2C(C(=O)O)=C(S[C@@H]3CN[C@H](CNS(N)(=O)=O)C3)[C@H](C)[C@H]12,inactive,inactive,inactive,inactive,inactive,inactive,inactive,inactive,inactive,inactive
Cc1ccc(O)c([C@H](CCN(C(C)C)C(C)C)c2ccccc2)c1,8.91 µM (active),1.51 µM (active),7.94 µM (active),1 µM (active),7.94 µM (active),2 µM (active),4.47 µM (active),2.24 µM (active),2.82 µM (active),3.16 µM (active)
Nc1ccc(S(=O)(=O)NCc2ccccc2)cc1,inactive,inactive,inactive,inactive,inactive,inactive,inactive,inactive,inactive,inactive
COc1cc(C(=O)N2CCCCCCC2)cc(OC)c1OC,inactive,inactive,inactive,inactive,inactive,inactive,inactive,inactive,inactive,inactive
CCc1oc2ccccc2c1C(=O)c1cc(Br)c(O)c(Br)c1,inactive,inactive,inactive,inactive,inactive,inactive,inactive,inactive,inactive,inactive
CCCCCCCC/C=C\CCCCCCCCN,inactive,inactive,inactive,inactive,inactive,inactive,inactive,inactive,inactive,inactive
CC(=O)Nc1ccc(OCC(O)CNC(C)C)cc1 (stereo unspecified),inactive,inactive,inactive,inactive,inactive,inactive,inactive,inactive,inactive,inactive
Cc1ccc(S(=O)(=O)NC(=O)NC2CCCC2)cc1,inactive,inactive,inactive,inactive,inactive,inactive,inactive,inactive,inactive,inactive
NCCNC(=O)c1ccc(Cl)cn1,inactive,inactive,inactive,inactive,inactive,inactive,inactive,inactive,inactive,inactive

SMILES,Potency [1],Potency [2],Potency [3],Potency [4],Potency [5],Potency [6],Potency [7],Potency [8],Potency [9],Potency [10]
CCCCCCCCOc1ccc(C(=O)c2ccccc2)c(O)c1,inactive,inactive,inactive,inactive,inactive,inactive,inactive,inactive,inactive,inactive
CNCCc1ccccn1,inactive,inactive,inactive,inactive,inactive,inactive,inactive,inactive,inactive,inactive
CCCc1ncc(C[n+]2ccccc2C)c(N)n1,inactive,inactive,inactive,inactive,inactive,inactive,inactive,inactive,inactive,inactive
NS(=O)(=O)Cc1noc2ccccc12,inactive,inactive,inactive,inactive,inactive,inactive,inactive,inactive,inactive,inactive
C[N+]1(CC2COC(c3ccccc3)(C3CCCCC3)O2)CCCCC1 (stereo unspecified),3.16 µM (active),3.38 µM (active),4.47 µM (active),4.47 µM (active),12.6 µM (active),11.2 µM (active),6.31 µM (active),4.47 µM (active),5.01 µM (active),5.62 µM (active)
CCN1/C(=C/C=C/c2sc3ccccc3[n+]2CC)Sc2ccccc21,0.282 µM (active),0.301 µM (active),0.251 µM (active),0.1 µM (active),0.398 µM (active),0.251 µM (active),0.112 µM (active),0.112 µM (active),0.282 µM (active),0.316 µM (active)
COc1ccc(-c2cc(C(F)F)nn2-c2ccc(S(N)(=O)=O)cc2)cc1F,inactive,inactive,inactive,inactive,inactive,inactive,inactive,inactive,inactive,inactive
CCN(CC)CCNC(=O)c1cc(Br)c(N)cc1OC,inactive,inactive,inactive,inactive,inactive,inactive,inactive,inactive,inactive,inactive
Cc1cc(NS(=O)(=O)c2ccc(N)cc2)nc(C)n1,inactive,inactive,inactive,inactive,inactive,inactive,inactive,inactive,inactive,inactive
CCOc1cc(OCC)c(C(=O)CCC(=O)O)cc1OCC,inactive,inactive,inactive,inactive,inactive,inactive,inactive,inactive,inactive,inactive
CCc1oc2ccccc2c1C(=O)c1cc(I)c(O)c(I)c1,inactive,inactive,inactive,inactive,inactive,inactive,inactive,inactive,inactive,inactive
CC(C)Nc1cccnc1N1CCN(C(=O)c2cc3cc(NS(C)(=O)=O)ccc3[nH]2)CC1,inactive,inactive,inactive,7.94 µM (active),inactive,inactive,–,inactive,inactive,inactive
CCNC(=O)/C=C/c1cccc(Br)c1,inactive,inactive,inactive,inactive,inactive,inactive,inactive,inactive,inactive,inactive
Cc1cc(C)cc(OCC2CNC(=O)O2)c1 (stereo unspecified),inactive,inactive,inactive,inactive,inactive,inactive,inactive,inactive,inactive,inactive
CCc1ccc(C(=O)C(C)CN2CCCCC2)cc1 (stereo unspecified),inactive,inactive,inactive,inactive,inactive,inactive,–,inactive,inactive,inactive
c1ccc(CC2=NCCN2)cc1,inactive,inactive,inactive,inactive,inactive,inactive,inactive,inactive,inactive,inactive
O=C1C(=O)c2ccccc2C(O)=C1C1CCC(c2ccc(Cl)cc2)CC1 (stereo unspecified),0.0032 µM (active),0.0041 µM (active),0.0028 µM (active),0.002 µM (active),0.0056 µM (active),0.005 µM (active),0.004 µM (active),0.0071 µM (active),0.0045 µM (active),0.0045 µM (active)
CCCCC(CC)COC(=O)/C=C/c1ccc(OC)cc1 (stereo unspecified),inactive,inactive,inactive,inactive,inactive,inactive,inactive,inactive,inactive,inactive
Cc1cccc(C)c1NC(=O)c1ccccc1C(=O)O,inactive,inactive,inactive,inactive,inactive,inactive,inactive,inactive,inactive,inactive
NS(=O)(=O)c1ccc(Cl)c(S(N)(=O)=O)c1,inactive,inactive,inactive,inactive,inactive,inactive,–,–,inactive,inactive
OCc1ccccn1,inactive,inactive,inactive,inactive,inactive,inactive,inactive,inactive,inactive,inactive
CC(C)CCCC(C)N (stereo unspecified),inactive,inactive,inactive,inactive,inactive,inactive,inactive,inactive,inactive,inactive
